Screening data (PubChem)
KB-V1 MDR tox: qHTS assay for MDR1-selective chemotherapeutics: Primary screen using the drug-selected MDR subline cells KB-V1; KB-V1 MDR cells viability, CellTiter-Glo, 72 h; Potency, µM (highest dose often 46.1 µM), actives largely listed as cytotoxic; 400,000 tested, 3.4% active; further: nearly all actives have a fitted effect of over 60% in size
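Potencies derive from concentration-effect curves fitted to normalized luminescence (CellTiter-Glo) of KB-V1 cells treated for 72 h at 37 degrees C in phenol-red-free DMEM containing 10% FBS.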
KB-3-1 tox: qHTS assay for MDR1-selective chemotherapeutics: Primary screen using the parental adenocarcinoma cell KB-3-1 | KB-3-1 viability, CellTiter-Glo ATP luminescence, 72 h | Potency, µM (doses to about 46.1 µM), actives largely listed as cytotoxic | 400,000 tested, 1.4% active | AID 1347075, 2019; further: nearly all actives have a fitted effect of over 60% in size
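Viability of parental KB-3-1 cells, measured by CellTiter-Glo luminescence, followed a 72 h incubation at 37 °C with pinned compounds in phenol-red-free DMEM containing 10% FBS.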
HT1080 IDH1KD tx: qHTS for induction of synthetic lethality in tumor cells producing 2HG: qHTS for the HT-1080-IDH1KD cell line; HT-1080 IDH1 knockdown viability, ATP luminescence, 48 h; Potency, µM (series often up to 46.1 µM), for inactives: at the highest dose activity, negative = toxicity, most hits filed as cytotoxic; 360,000 tested, 2% active; AID 686971, 2013;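 further: 0% = DMSO wells and -100% = cell-free medium wells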
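Assay cells: HT-1080 with IDH1 knockdown, 750 per well, RPMI/5% FBS. Exposure: 48 h at 37 °C following 2 h pre-incubation. Read: CellTiter-Glo luminescence; fitted concentration-response, curve class assigned.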
HT1080-NT tox: qHTS for induction of synthetic lethality in tumor cells producing 2HG: qHTS for the HT-1080-NT fibrosarcoma cell line. Potency, µM (series often up to 46.1 µM), for the others: at the highest dose activity, negative = less viability, usual class: cytotoxic. AID 686970, 2013. HT-1080-NT fibrosarcoma viability, CellTiter-Glo ATP luminescence, 48 h. 360,000 tested, 1.6% active;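 further: NT is the 2HG producing partner of a matched IDH1 knockdown line; 0% = DMSO-treated cells and -100% = media-only wells without cells; nearly all actives have a fitted effect of over 55% in size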
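HT-1080-NT fibrosarcoma cells (2HG-overproducing), 750 cells/well in RPMI with 5% FBS, dosed after 2 h and incubated 48 h at 37C. CellTiter-Glo luminescence normalized to DMSO and no-cell wells; concentration-response curves fitted and classed.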
* marks the source's active call; other numbers are inactive results. Hits are enriched below; roughly 5.7% of the tested compounds scored in any of these assays. The call rests on the fitted dose curve; in most records, active means well fitted curve in the direction sought with a large enough effect; inconclusive means small, poorly fitted or top-dose-only effect, or another doubt; inactive means no such curve, though single readings can be large; an effect the other way counts as inactive or inconclusive. Unless noted, on the % scale 0 is the no-effect control and ±100 the full control effect; potency means the concentration at half of the fitted maximal effect.

CCCCN(C)CCCNC(=O)c1ccc2nc(N3CCCCC3)sc2c1 was read as KB-V1 MDR tox inactive and KB-3-1 tox inactive.
For COC(=O)C1=C(C)N(Cc2ccc(C)cc2)C(=O)/C1=C\c1cc(OC)c(OC)c(OC)c1 the results were KB-V1 MDR tox inconclusive, KB-3-1 tox inactive, HT1080 IDH1KD tx 16µM* and HT1080-NT tox inconclusive.
Screening COc1ccc(-n2ncc3c(N4CCN(Cc5ccccc5)CC4)ncnc32)cc1 returned KB-V1 MDR tox 13µM*, KB-3-1 tox inconclusive, HT1080 IDH1KD tx inconclusive and HT1080-NT tox 15µM*.
For COc1ccccc1NC(=O)Nc1cc(NC(=O)Nc2ccccc2OC)c(C)nc1C the results were KB-V1 MDR tox inactive, KB-3-1 tox inactive, HT1080 IDH1KD tx 16µM* and HT1080-NT tox 16µM*.
Screening COc1ccccc1/C=C\C(=O)NCC(=O)N/N=C/c1cccc(OC)c1O returned KB-V1 MDR tox inactive, KB-3-1 tox inconclusive, HT1080 IDH1KD tx 15µM* and HT1080-NT tox inconclusive.
Screening CCOC(=O)CNC(=O)Nc1cc(C(=O)NCc2ccc(C(C)C)cc2)ccc1N1CCCC1 returned KB-V1 MDR tox inactive and KB-3-1 tox inactive.
For O=C(Nc1ccc(Br)cc1)c1cccc(S(=O)(=O)Nc2cnc3ccccc3c2)c1 the results were KB-V1 MDR tox inactive, KB-3-1 tox inactive, HT1080 IDH1KD tx inconclusive and HT1080-NT tox inconclusive.
For COC(=O)c1cc(C(=O)c2c(C)cc3ccccn23)cc([N+](=O)[O-])c1 the results were KB-V1 MDR tox inactive, KB-3-1 tox inconclusive, HT1080 IDH1KD tx inconclusive and HT1080-NT tox 16µM*.
`CCC(C)(C)n1nnnc1CN(Cc1ccco1)Cc1cc2cc3c(cc2[nH]c1=O)OCO3` gave KB-V1 MDR tox inconclusive, KB-3-1 tox inactive, HT1080 IDH1KD tx 5% and HT1080-NT tox 6%.
CC1(Cc2ccc(Cl)c(Cl)c2)C(=O)Nc2ccc(S(=O)(=O)NC3CCCCC3)cc21 (configuration not stated) was read as KB-V1 MDR tox 18µM*, KB-3-1 tox inconclusive, HT1080 IDH1KD tx inconclusive and HT1080-NT tox inconclusive.
`Clc1ccc(OCCN2CCN(c3ncnc4sccc34)CC2)cc1` gave KB-V1 MDR tox 2.9µM*, KB-3-1 tox inconclusive, HT1080 IDH1KD tx 23µM* and HT1080-NT tox 4%.
S=c1[nH]c2ccccc2n1CCc1ccccc1 was read as KB-V1 MDR tox inactive and KB-3-1 tox inactive.
`CC(C)=CCC/C(C)=C/CC/C(C)=C/CCC1(C)CCc2cc(O)ccc2O1` (configuration not stated) gave HT1080 IDH1KD tx 15% and HT1080-NT tox 5%.
Screening CC(=O)N1CCN(c2ccc(NC(=S)NC(=O)c3ccccc3)cc2)CC1 returned KB-V1 MDR tox 3.7µM*, KB-3-1 tox inactive, HT1080 IDH1KD tx 4% and HT1080-NT tox -4%.
For Cc1cccc(N/N=C(\C#N)S(=O)(=O)C(C)(C)C)c1 the results were KB-V1 MDR tox inactive, KB-3-1 tox inactive, HT1080 IDH1KD tx -2% and HT1080-NT tox -6%.
`Cc1cccc(-c2noc(-c3ccc(N4CCN(C)CC4)c([N+](=O)[O-])c3)n2)c1` gave KB-V1 MDR tox inactive and KB-3-1 tox 18µM*.
`Cc1ccc2[nH]c(C)cc(=S)c2c1` gave KB-V1 MDR tox inconclusive, KB-3-1 tox inconclusive, HT1080 IDH1KD tx 23µM* and HT1080-NT tox inconclusive.
CCNC(=O)C(Sc1ccccc1)c1ccccc1 (configuration not stated) was read as KB-V1 MDR tox inactive, KB-3-1 tox inactive, HT1080 IDH1KD tx -5% and HT1080-NT tox -3%.
CCOc1ccccc1N1CCN(C(=O)C2CSC3(C)CCC(=O)N23)CC1 (configuration not stated) was read as KB-V1 MDR tox 18µM*, KB-3-1 tox inactive, HT1080 IDH1KD tx -8% and HT1080-NT tox 4%.
O=C(CC1(O)C(=O)N(Cc2cccc3ccccc23)c2ccccc21)c1cccnc1 (configuration not stated) was read as KB-V1 MDR tox 21µM*, KB-3-1 tox 21µM*, HT1080 IDH1KD tx 10µM* and HT1080-NT tox inconclusive.
`c1ccc2c(c1)[nH]c1c(N3CCCC3)ncnc12` gave KB-V1 MDR tox inconclusive, KB-3-1 tox inactive, HT1080 IDH1KD tx -11% and HT1080-NT tox -12%.
Screening Cc1ccc2cccc(Oc3nnnn3-c3ccccc3)c2n1 returned KB-V1 MDR tox inactive, KB-3-1 tox inactive, HT1080 IDH1KD tx -8% and HT1080-NT tox -7%.
CCOc1ccccc1NC(=O)c1c(C)cc(C)nc1SCC(=O)c1cccc(OC)c1 was read as KB-V1 MDR tox inconclusive and KB-3-1 tox inactive.
For Cc1nn(-c2ccccc2)c(C)c1/C=N/NC(=O)c1cc(-c2ccccc2)n[nH]1 the results were KB-V1 MDR tox inconclusive, KB-3-1 tox 0.41µM*, HT1080 IDH1KD tx inconclusive and HT1080-NT tox 0.73µM*.
`Cc1cccc(N(Cc2cc(=O)[nH]c3ccccc23)C(=O)CCl)c1` gave KB-V1 MDR tox inconclusive, KB-3-1 tox inactive, HT1080 IDH1KD tx inconclusive and HT1080-NT tox 21µM*.
`COCCCNC(=O)C(=O)NCC(c1ccc2c(c1)OCO2)N1CCOCC1` (configuration not stated) gave KB-V1 MDR tox inactive and KB-3-1 tox inactive.
For Cc1ccc2c(c1)c1c(c(=O)n(-c3ccccc3C)c(=O)n1Cc1ccccc1F)n2C the results were KB-V1 MDR tox inactive and KB-3-1 tox inactive.
Cc1c(Cl)cccc1NC(=O)CCS(=O)(=O)c1cccc2nsnc12 was read as KB-V1 MDR tox inactive and KB-3-1 tox inactive.
`COc1ccc(NC(=O)c2oc3ccccc3c2NC(=O)c2cccc(F)c2)c(OC)c1` gave KB-V1 MDR tox inactive and KB-3-1 tox inactive.
`CCC(=O)N1CCc2cc(S(=O)(=O)NC(Cc3ccccc3)C(=O)NCc3cccc(OC)c3)ccc21` (configuration not stated) gave KB-V1 MDR tox inactive and KB-3-1 tox inactive.
Screening Cc1cccc2cc(C#N)c(SCC(=O)Nc3ccccc3N3CCOCC3)nc12 returned KB-V1 MDR tox inactive, KB-3-1 tox inactive, HT1080 IDH1KD tx -1% and HT1080-NT tox -4%.
